The results in this text go back to ChEMBL document CHEMBL3988442, “University of Dundee, Small-Polar-MMV Screening Library” (2021).

This assay addresses Shiga toxin 2 (Escherichia coli O157:H7) (UniProt P09385+P09386). The assay is described as follows: E. coli 0.157:H7 Shiga Toxin SOP - stx2 screening assay. The arrangement: scale not given: direction of the effect not stated beside the values. It is filed as functional. The following applies: 30 µM.
Regarding `COc1ccc(NC(=O)NC(C)(C)c2noc(C)n2)cc1`, the Percent Effect was -8.05%.

Take `Cc1ccc(SCC(=O)NS(=O)(=O)c2ccc3c(c2)OCCO3)cc1`: the Percent Effect was found to be 21.2%.

In the case of `CC(C)CN1C(=O)c2ccc(C(=O)NCCc3c[nH]cn3)cc2C1=O`, the Percent Effect is -22.9%.

For the compound `CCn1cc(Br)c(C(=O)NCc2cccnc2)n1`, the Percent Effect was -69.5%.

As to `O=C(CCc1ccsc1)N1CCC(Cc2ccc(CO)cc2)C1` (stereo not given), the Percent Effect is -19.1%.

`Cc1cccc(OCCC(=O)NCC(C)(C)C(N)=O)c1`: the Percent Effect is 31.1%.

As for `COc1ncc(-c2nccn2CCN(C)C)cn1`, the Percent Effect was -6.87%.

Consider `O=C(NCCN1CCNCC1)c1nc2ccccc2c(=O)[nH]1`, for which the Percent Effect is -55.8%.

As for `Cn1ccc(C(=O)N2CCC[C@]3(C[C@@H](OCc4ccccn4)CO3)C2)n1`, the Percent Effect was -3.97%.

With `CC(C)=CCN1CCOC(Cn2nc(C)cc2C)C1` (stereo not given), the Percent Effect worked out at 24.4%.

With `Cc1nccn1C1CCCN(C(=O)c2ccc(N3CCCC3)nn2)C1` (stereo not given), the Percent Effect is 17.8%.

Regarding `CN1CCCC(Cc2ccnc3ccncc23)CC1` (stereo not given), the Percent Effect was -21.3%.

Turning to `Cc1cccc(CN(C)Cc2nc3c(cnn3C)c(=O)[nH]2)c1`, the Percent Effect worked out at 35.9%.

Take `Cc1cnn(CC(C)NCc2ccc(OCc3ccncc3)cc2)c1` (stereo not given): the Percent Effect is -25.9%.

On to `COc1cccc2c1ccn2CC(=O)N[C@@H](CCSC)C(=O)O`, for which the Percent Effect was -11.2%.

With `Cc1ncccc1O[C@H]1CCN(C(=O)Cc2cccs2)CC[C@@H]1O`, the Percent Effect is -7.15%.

With `Cc1ccc(C(=O)NCCNc2ncccc2C#N)c(=O)[nH]1`, the Percent Effect is -19.7%.

Take `CC(=O)NCCNC(=O)N(C)Cc1ccc2c(c1)OCCO2`: the Percent Effect was 15.2%.

As for `COc1cccc(-c2nc(C)c(C(=O)NC(CO)CCSC)s2)c1` (stereo not given), the Percent Effect is -34.8%.

Consider `O=C(Cc1cccc(F)c1)N1CCCCC1c1ccn2ccnc2n1` (stereo not given), for which the Percent Effect is -7.82%.

With `CC(=O)N1C[C@@H](c2ccsc2)[C@@H]2CN(Cc3ccccc3)CC[C@@H]21`, the Percent Effect is -20.6%.

In the case of `CC(c1cccc(S(N)(=O)=O)c1)N(C)CCOc1ccccc1` (stereo not given), the Percent Effect was -29.3%.

For the compound `CC(C)NC(=O)CC1COC2(CCN(Cc3cccs3)CC2)C1` (stereo not given), the Percent Effect was -27.2%.

As to `NC(=O)C(CNC(=O)COCC(F)(F)F)Cc1ccc(F)cc1` (stereo not given), the Percent Effect turned out to be 4.66%.

Turning to `CCc1nc(C(=O)NCc2ccc(N3CCNC(=O)C3)c(F)c2)c[nH]1`, the Percent Effect was -51.1%.

On to `c1ccc(CN2CC[C@@H]3O[C@H](COCc4ccncc4)CC[C@@H]32)nc1`, for which the Percent Effect was -18%.

In the case of `Cc1ccc(CC(=O)N2CCCCC2c2nc(C)cs2)cn1` (stereo not given), the Percent Effect was found to be 1.25%.

For the compound `CS(=O)(=O)NCC1CCCCN1C(=O)Nc1cccnc1N1CCCC1` (stereo not given), the Percent Effect stood at 4.39%.

`Cn1cc(CNCCOc2ccc(F)c(F)c2)c(-c2cccnc2)n1`: the Percent Effect was -38.1%.

With `CSCc1cccc(S(=O)(=O)NCCCN2CCOCC2)c1`, the Percent Effect was -32.1%.

Turning to `O=C(CCc1ccccn1)N1CCc2cc(Cl)cc(Cl)c2C1`, the Percent Effect was -69.6%.

`Cc1cccc(CN2C(=O)CO[C@@H]3CN(Cc4nccn4C)C[C@H]32)c1`: the Percent Effect was -7.92%.

`Cc1cc2nc(SCC(=O)N3CCCC3)n(-c3ccccc3)c(=O)c2[nH]1`: the Percent Effect is -24.4%.

Turning to `CS(=O)(=O)N1CCC2(CC1)CC(CC(=O)N1CCCC1)c1ccccc12` (stereo not given), the Percent Effect was 8.75%.

Regarding `Cc1ncc(CNCC2CCCN2c2cccnn2)s1` (stereo not given), the Percent Effect is -14.7%.

For `CC1COCCN1C(=O)c1cccc(OCc2cscn2)c1` (stereo not given), the Percent Effect is 0.62%.

Take `COc1ccccc1CC(=O)NS(=O)(=O)c1ccc(C(N)=O)cc1`: the Percent Effect was determined as 7.74%.

Consider `COc1cccc(CN(C)C(=O)CN2CC(n3nc(C)cc3C)C2)c1`, for which the Percent Effect was -22.3%.

As for `O=C(c1cncc(Br)c1)N1CCC(O)(Cn2ccc3ccncc32)CC1`, the Percent Effect was -12.7%.

Regarding `Cc1cc(C)n(Cc2ccc(C(=O)NCCN3CCOCC3)cc2)n1`, the Percent Effect was determined as 6.83%.
